Data as given in PubChem BioAssay (EPA / NIEHS).
Results filed as inconclusive are left out. Active and inactive are the calls of the source. Rule for the calls, unless noted: active = hit-call score of the fitted dose curve at least 0.9, where 1 is the maximum; inactive = score below 0.9.

Assays:
[1] = read-out: E-selectin (Homo sapiens) (UniProt P16581); test: BSK_3C_Eselectin: BioMAP Diversity Plus: 3C Assay for Eselectin Biomarker Activity (AID 2283015); details: primary human endothelial cells (HUVEC); actives raise or lower the signal
Summary of the method: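 Primary human umbilical vein endothelial cells (3C system), read 24 h after compound addition; E-selectin measured by ELISA. Bidirectional curve fitting against DMSO baseline; cytotoxicity by parallel SRB total-protein staining.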

[2] = read-out: Interleukin-1 alpha (IL1a), IL1A (gene 3552); test: BSK_BE3C_IL1a: BioMAP Diversity Plus: BE3C Assay for Interleukin-1 alpha (IL1a) Biomarker Activity (AID 2283016); details: primary human bronchial epithelial cells; actives raise or lower the signal
Summary of the method: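 BE3C primary human bronchial epithelium; cpd 24 h; IL-1a by ELISA; bidirectional fit vs DMSO; parallel SRB (0.1% SRB, 10% TCA fix, 560 nm) for cytotoxicity.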

[3] = read-out: Monocyte Chemoattractant Protein-1 (MCP1), CCL2 (gene 6347); test: BSK_3C_MCP1: BioMAP Diversity Plus: 3C Assay for Monocyte Chemoattractant Protein-1 (MCP1) Biomarker Activity (AID 2283017); details: primary human endothelial cells (HUVEC); actives raise or lower the signal
Summary of the method: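 Human umbilical vein endothelial cells (3C system) exposed to chemicals for 24 h; MCP-1 quantified by ELISA against the DMSO baseline with bidirectional fitting, and parallel SRB staining used to assess cytotoxicity.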

[4] = read-out: Monocyte Chemoattractant Protein-1 (MCP1), CCL2 (gene 6347); test: BSK_4H_MCP1: BioMAP Diversity Plus: 4H Assay for Monocyte Chemoattractant Protein-1 (MCP1) Biomarker Activity (AID 2283018); details: primary human endothelial cells (HUVEC); actives raise or lower the signal
Summary of the method: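 ELISA read-out of MCP-1 from human vascular endothelial primary cells taken at 24 hours after compound exposure. Activity was fitted in both directions relative to DMSO, which served as negative control.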

[5] = read-out: Human Leukocyte Antigen - DR isotype (HLADR), HLA-DRA (gene 3122); test: BSK_3C_HLADR: BioMAP Diversity Plus: 3C Assay for Human Leukocyte Antigen - DR isotype (HLADR) Biomarker Activity (AID 2283019); details: primary human endothelial cells (HUVEC); actives raise or lower the signal
Summary of the method: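 HUVEC monoculture, HLA-DR measured by ELISA 24 h after chemical dosing. Fitted bidirectionally against DMSO baseline; parallel SRB staining assessed cytotoxicity, with 3C proliferation read by SRB at 48 h.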

[6] = read-out: Interleukin-8 (IL8), CXCL8 (gene 3576); test: BSK_3C_IL8: BioMAP Diversity Plus: 3C Assay for Interleukin-8 (IL8) Biomarker Activity (AID 2283020); details: primary human endothelial cells (HUVEC); actives raise or lower the signal
Summary of the method: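 ELISA read-out of IL-8 from human umbilical vein endothelium, measured 24 h after chemical dosing. Activity is expressed relative to DMSO negative control, with both increases and decreases fitted.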

[7] = read-out: Monokine induced gamma interferon (MIG), CXCL9 (gene 4283); test: BSK_3C_MIG: BioMAP Diversity Plus: 3C Assay for Monokine induced gamma interferon (MIG) Biomarker Activity (AID 2283021); details: primary human endothelial cells (HUVEC); actives raise or lower the signal;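 for AC50: MIG protein level measured by immunoassay in the treated endothelial cultures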
Summary of the method: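 Read-out is ELISA detection of MIG on human umbilical vein endothelial cells, taken 24 h after dosing. Gain or loss of signal was scored relative to DMSO controls using bidirectional curve fitting.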

[8] = target: human Vitamin D Receptor (VDR), VDR (gene 7421) (UniProt P11473); test: ATG_VDR_TRANS: Attagene TRANS-FACTORIAL HepG2 Assay for human Vitamin D Receptor (VDR) (AID 2283022; active = hit-call score of the fitted dose curve at least 0.9, where 1 is the maximum)
Summary of the method: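 HepG2 cells were transiently transfected with GAL4-UAS reporter units and a chimeric VDR-Gal4 construct, then dosed for 24 hours. Reporter mRNA was quantified by RT-PCR, fluorescent labeling, HpaI digestion and capillary electrophoresis; gain of signal analysed vs DMSO.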

[9] = BSK_3C_SRB: Viability Assessment in the BioMAP Diversity Plus: 3C Assay (AID 2283023); details: primary human endothelial cells (HUVEC);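 note: fitted both ways against DMSO so a hit may be signal rise or drop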
Summary of the method: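 Human umbilical vein endothelial cells in the 3C system, treated 24 h. Total protein measured by 0.1% sulforhodamine B staining after 10% TCA fixation, read at 560 nm; bidirectional fit versus DMSO.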

[10] = read-out: Matrix Metallopeptidase 1 (MMP1), MMP1 (gene 4312); test: BSK_BE3C_MMP1: BioMAP Diversity Plus: BE3C Assay for Matrix Metallopeptidase 1 (MMP1) Biomarker Activity (AID 2283024); details: primary human bronchial epithelial cells; actives raise or lower the signal
Summary of the method: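 Human bronchial epithelial cells (BE3C system) exposed to compound for 24 h; MMP1 then quantified by ELISA. Activity was fitted in both directions relative to DMSO.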

[11] = read-out: Pselectin, SELP (gene 6403); test: BSK_4H_Pselectin: BioMAP Diversity Plus: 4H Assay for Pselectin Biomarker Activity (AID 2283026); details: primary human endothelial cells (HUVEC); actives raise or lower the signal
Summary of the method: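 ELISA read-out of P-selectin on human umbilical vein endothelium after 24 h of dosing. Values derive from bidirectional fitting relative to DMSO. Parallel SRB protein staining flagged overt cytotoxicity.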

[12] = BSK_4H_SRB: Viability Assessment in the BioMAP Diversity Plus: 4H Assay (AID 2283027); details: primary human endothelial cells (HUVEC);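 note: cells exposed to compound for 24 h before staining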;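 for AC50: curves fitted both ways versus DMSO so AC50 may be loss or gain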
Summary of the method: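 Absorbance at 560 nm of SRB-stained total protein served as the viability read-out in confluent primary human umbilical vein endothelium 24 h after chemical treatment. Curves were fitted bidirectionally against DMSO as negative control.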

[13] = BSK_BE3C_SRB: Viability Assessment in the BioMAP Diversity Plus: BE3C Assay (AID 2283028); details: primary human bronchial epithelial cells
Summary of the method: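 Human bronchial epithelial primary cells in confluent culture, 24 h after chemical dosing; total protein by 0.1% SRB staining after 10% TCA fixation, read at 560 nm. Bidirectional fitting versus DMSO baseline.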

[14] = read-out: Thrombomodulin, THBD (gene 7056); test: BSK_3C_Thrombomodulin: BioMAP Diversity Plus: 3C Assay for Thrombomodulin Biomarker Activity (AID 2283029); details: primary human endothelial cells (HUVEC); actives raise or lower the signal
Summary of the method: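 Read-out is ELISA of thrombomodulin on human umbilical vein endothelium 24 h after chemical dosing. Gain or loss of signal is scored relative to DMSO. Overt cytotoxicity is checked in parallel cultures by sulforhodamine B staining.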

[15] = read-out: Urokinase-type plasminogen activator receptor (uPAR), PLAUR (gene 5329); test: BSK_4H_uPAR: BioMAP Diversity Plus: 4H Assay for Urokinase-type plasminogen activator receptor (uPAR) Biomarker Activity (AID 2283030); details: primary human endothelial cells (HUVEC); actives raise or lower the signal
Summary of the method: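 Human umbilical vein endothelial cells in the 4H system, 24 h after chemical dosing. Cell-surface uPAR measured by ELISA, fitted in both directions versus DMSO; cytotoxicity checked by SRB total protein in parallel cultures.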

[16] = read-out: Vascular endothelial growth factor receptor 2 (Homo sapiens) (UniProt P35968); test: BSK_4H_VEGFRII: BioMAP Diversity Plus: 4H Assay for Vascular endothelial growth factor receptor 2 (VEGFR2) Biomarker Activity (AID 2283031); details: primary human endothelial cells (HUVEC); actives raise or lower the signal;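 for AC50: cell-surface VEGFR2 protein level quantified by ELISA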
Summary of the method: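 Primary human umbilical vein endothelial cells (4H system), 24 h exposure; cell-surface VEGFR2 measured by ELISA. Bidirectional fitting versus DMSO; cytotoxicity checked in parallel by SRB total-protein staining.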

[17] = read-out: Human Leukocyte Antigen - DR isotype (HLADR), HLA-DRA (gene 3122); test: BSK_BE3C_HLADR: BioMAP Diversity Plus: BE3C Assay for Human Leukocyte Antigen - DR isotype (HLADR) Biomarker Activity (AID 2283032); details: primary human bronchial epithelial cells; actives raise or lower the signal
Summary of the method: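 ELISA read-out of HLA-DR on human lung bronchial epithelial primary cells, measured 24 h post-dosing. Both increases and decreases were scored relative to DMSO vehicle.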

[18] = read-out: Vascular cell adhesion molecule 1 (VCAM1), VCAM1 (gene 7412); test: BSK_4H_VCAM1: BioMAP Diversity Plus: 4H Assay for Vascular cell adhesion molecule 1 (VCAM1) Biomarker Activity (AID 2283033); details: primary human endothelial cells (HUVEC); actives raise or lower the signal
Summary of the method: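 ELISA read-out of VCAM-1 on human umbilical vein endothelium 24 hours after chemical dosing; gain or loss of signal was fitted relative to DMSO, with sulforhodamine B staining of parallel cultures flagging overt cytotoxicity.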

[19] = read-out: Interferon-gamma inducible Protein 10 (IP10), CXCL10 (gene 3627); test: BSK_BE3C_IP10: BioMAP Diversity Plus: BE3C Assay for Interferon-gamma inducible Protein 10 (IP10) Biomarker Activity (AID 2283034); details: primary human bronchial epithelial cells; actives raise or lower the signal
Summary of the method: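 Chemical is dosed onto human lung bronchial epithelial primary cells, cultures are incubated 24 h, and IP-10 is then quantified by ELISA. Gain or loss of signal is fitted in both directions relative to DMSO.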

[20] = BSK_3C_Vis: BioMAP Diversity Plus: 3C Assay for Morphology Visualization (AID 2283025); details: primary human endothelial cells (HUVEC);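 note: fitted both ways so gain or loss versus DMSO counts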;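 for AC50: light microscopy image of cell morphology used as background control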
Summary of the method: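 Chemicals were added to primary human umbilical vein endothelium, cells were incubated 24 h, and morphology was then visualized by light microscopy. Gain or loss of signal was fitted bidirectionally relative to DMSO.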

Measured: AC50

Sequence of human Vitamin D Receptor (VDR), VDR (gene 7421) (P11473 whole entry, looked up, the tested form may be a part): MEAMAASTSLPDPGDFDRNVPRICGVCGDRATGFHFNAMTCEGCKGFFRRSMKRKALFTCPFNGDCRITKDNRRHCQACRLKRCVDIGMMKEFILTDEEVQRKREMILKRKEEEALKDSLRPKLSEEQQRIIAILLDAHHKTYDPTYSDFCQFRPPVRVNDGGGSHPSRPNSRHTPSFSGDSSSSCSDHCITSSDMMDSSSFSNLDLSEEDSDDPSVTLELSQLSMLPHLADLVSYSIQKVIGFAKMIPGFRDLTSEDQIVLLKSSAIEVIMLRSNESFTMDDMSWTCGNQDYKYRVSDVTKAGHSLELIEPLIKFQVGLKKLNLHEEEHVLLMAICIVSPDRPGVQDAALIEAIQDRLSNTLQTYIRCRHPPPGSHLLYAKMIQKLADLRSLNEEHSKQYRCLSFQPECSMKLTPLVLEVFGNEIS
Sequence of E-selectin (Homo sapiens) (P16581 whole entry, looked up): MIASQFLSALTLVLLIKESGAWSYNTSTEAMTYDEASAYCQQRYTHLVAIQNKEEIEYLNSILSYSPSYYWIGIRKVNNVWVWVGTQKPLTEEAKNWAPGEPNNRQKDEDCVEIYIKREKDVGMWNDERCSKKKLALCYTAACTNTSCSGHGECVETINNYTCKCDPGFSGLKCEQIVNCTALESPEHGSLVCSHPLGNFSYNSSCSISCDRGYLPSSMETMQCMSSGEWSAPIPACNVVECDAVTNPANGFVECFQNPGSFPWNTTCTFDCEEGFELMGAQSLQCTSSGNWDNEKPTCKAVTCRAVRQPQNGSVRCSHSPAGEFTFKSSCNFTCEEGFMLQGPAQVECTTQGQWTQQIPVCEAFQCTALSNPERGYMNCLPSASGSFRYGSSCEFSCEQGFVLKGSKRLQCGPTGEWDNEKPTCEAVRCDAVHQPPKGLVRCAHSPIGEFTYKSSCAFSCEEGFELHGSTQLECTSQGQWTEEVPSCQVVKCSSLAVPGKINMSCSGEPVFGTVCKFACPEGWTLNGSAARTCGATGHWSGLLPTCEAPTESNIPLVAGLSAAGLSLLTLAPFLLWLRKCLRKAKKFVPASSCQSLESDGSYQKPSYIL

CC(C)(O)c1coc(S(=O)(=O)NC(=O)Nc2c3c(cc4c2CCC4)CCC3)c1
inactive: [1] | [2] | [3] | [4] | [5] | [6] | [7] | [8] | [9] | [10] | [11] | [12] | [13] | [14] | [15] | [16] | [17] | [18] | [19]

CCn1nc(Cc2ccccc2)cc1C1CCN(C[C@H]2C[C@H](N(C)[C@@H](C(=O)O)C(C)C)C[C@@H]2c2cccc(F)c2)CC1
inactive: [1] | [2] | [3] | [4] | [5] | [6] | [7] | [8] | [9] | [10] | [11] | [12] | [13] | [14] | [15] | [16] | [18] | [19]

C1N2CN3CN1CN(C2)C3
inactive: [1] | [2] | [3] | [4] | [5] | [6] | [7] | [8] | [9] | [10] | [20] | [11] | [12] | [13] | [14] | [15] | [16] | [17] | [18] | [19]

COC(=O)CC(=O)OC
inactive: [1] | [2] | [3] | [4] | [5] | [6] | [7] | [8] | [9] | [10] | [11] | [13] | [14] | [15] | [16] | [17] | [18] | [19]

CC[C@H]1CC[C@H](NCc2cc3c(cc2OC)[C@H]2C[C@H]2C(=O)N3C)[C@H](c2ccccc2)N1
inactive: [1] | [2] | [3] | [4] | [5] | [6] | [7] | [8] | [9] | [10] | [11] | [13] | [14] | [15] | [16] | [18] | [19]

CCCCC(CC)COC(=O)CCCCCCCCC(=O)OCC(CC)CCCC (centres undefined)
inactive: [1] | [2] | [3] | [4] | [5] | [6] | [7] | [9] | [10] | [11] | [12] | [13] | [14] | [15] | [16] | [17] | [18] | [19]

COc1cccc(-c2ccc(/C=C\CN3CCCCCC3)cc2Cl)c1
active: [1] 28.6 µM | [2] 29 µM | [3] 30.9 µM | [5] 27.8 µM | [6] 31.9 µM | [7] 34.3 µM | [9] 25.8 µM | [10] 4.82 µM | [20] 14.9 µM | [11] 26.5 µM | [12] 27.9 µM | [15] 26.9 µM | [16] 32.6 µM | [17] 29.4 µM | [18] 28.4 µM | [19] 27.9 µM
inactive: [8] | [13] | [14]
